Assay [1] in a line: Tanguay_ZF_120hpf_NC_legacy: (Legacy) Oregon State University Tanguay Lab 120 Hour Post-fertilization zebrafish Assay for Notochord and Tail Malformation (AID 2283656). The method, boiled down: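 Binary scoring of notochord distortion by brightfield microscopy; embryos dying were not scored. Wild-type Tropical 5D embryos, chorion removed, exposed singly and statically from 6 to 120 hpf, 28C, sealed, 0.64% DMSO.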

Assay [2] has as its system Thyroperoxidase (TPO), gene 54314. The assay can be described thus: CCTE_Simmons_AUR_rTPO: CCTE's Amplex UltraRed Assay for Thyroperoxidase (TPO) Inhibition, Simmons Lab (AID 2283662).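 As to AC50: potency for loss of signal meaning inhibition of peroxidase activity.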 An outline of the steps: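 Rat thyroid microsomes (5 ug protein) were incubated with test compound (8 concentrations, 5 nM–87.5 uM final, 0.5% DMSO), 25 uM Amplex UltraRed and 300 uM H2O2 in 200 mM phosphate buffer for 30 min at 37C in the dark; fluorescence read at 544/590 nm.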

The nature of assay [3]: CCTE_Simmons_CellTiterGLO_HEK293T: Viability Assessment in CCTE's Assays for Thyroperoxidase (TPO) Inhibition, Simmons Lab (AID 2283665).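 As to AC50: cells exposed to compound for 24 h before readout; actives reduce ATP signal below DMSO vehicle meaning cytotoxicity.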 The method, boiled down:
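Luciferase-coupled ATP content after 24 h exposure gives viability; 8-point series from 5 nM to 87.5 uM final in 0.5% DMSO. Human HEK293T cells, 1% FBS medium, three biological replicates, dichlone positive control.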

Read-out in assay [4]: ABC Transporter (ABCB1), ABCB1 (gene 5243)
The assay can be described thus: CLD_ABCB1_6hr: CellzDirect (CLD) Gene Expression Assay for ABC Transporter (ABCB1) at 6 hours (AID 2283659).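 Also: hits raise ABCB1 transcript above the DMSO vehicle baseline.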 The method, boiled down:
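ABCB1 transcript measured by quantitative nuclease protection assay, chemiluminescent read-out, 6 h after dosing human hepatocyte cultures (0.2% DMSO vehicle, daily redosing). Activity fitted as increase over DMSO baseline; cytotoxicity flagged by phase-contrast morphology.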

Read-out in assay [5]: Broad substrate specificity ATP-binding cassette transporter ABCG2 (Homo sapiens) (UniProt Q9UNQ0)
In words: CLD_ABCG2_6hr: CellzDirect (CLD) Gene Expression Assay for ABC Transporter (ABCG2) at 6 hours (AID 2283660). The method, boiled down:
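ABCG2 mRNA induction measured by qNPA chemiluminescence in human primary hepatocyte cultures, 6 h post-dose. Chemicals tested at several concentrations against a 0.2% DMSO vehicle; positive-direction fit relative to DMSO.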

Read-out in assay [6]: xenobiotic metabolism (CYP1A1), CYP1A1 (gene 1543)
The assay can be described thus: CLD_CYP1A1_6hr: CellzDirect (CLD) Gene Expression Assay for xenobiotic metabolism (CYP1A1) at 6 hours (AID 2283661).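 As to AC50: potency for transcript induction above DMSO vehicle baseline.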 An outline of the steps:
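Read-out 6 h post-dose: qNPA chemiluminescent quantitation of transcript induction against 0.2% DMSO. Cells were cultured primary human hepatocytes from two separate donor preparations; phase-contrast morphology annotated apparent cytotoxicity.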

Read-out in assay [7]: xenobiotic metabolism (CYP2C9), CYP2C9 (gene 1559)
In words: CLD_CYP2C9_6hr: CellzDirect (CLD) Gene Expression Assay for xenobiotic metabolism (CYP2C9) at 6 hours (AID 2283664). An outline of the steps:
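Readout is qNPA chemiluminescence of CYP2C9 mRNA, taken 6 h after dosing of cultured human liver primary cells at several concentrations. Activity is the increase over 0.2% DMSO baseline. Morphology-based cytotoxicity flagged yes/no.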

Read-out in assay [8]: xenobiotic metabolism (CYP1A2), CYP1A2 (gene 1544)
In words: CLD_CYP1A2_6hr: CellzDirect (CLD) Gene Expression Assay for xenobiotic metabolism (CYP1A2) at 6 hours (AID 2283663).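 As to AC50: potency is for induction meaning a rise in mRNA above DMSO.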 An outline of the steps:
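mRNA levels quantified by quantitative nuclease protection assay with chemiluminescence, 6 h after dosing human primary hepatocyte cultures (two donors) across several concentrations, vehicle 0.2% DMSO. Induction fitted upward versus DMSO; phase-contrast cytotoxicity annotated.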

Read-out in assay [9]: solute carrier (SLC10A1), SLC10A1 (gene 6554)
In words: LTEA_HepaRG_SLC10A1: Life Technologies and Expression Analysis (LTEA) Assay for solute carrier (SLC10A1) using HepaRG (AID 2283657; active = hit-call score of the fitted dose curve at least 0.9, where 1 is the maximum; inactive = score below 0.9). The conditions noted are these: mRNA level, 48 h; actives raise or lower the signal. An outline of the steps:
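SLC10A1 transcript measured by TaqMan qRT-PCR, housekeeping-normalised, after 48 h chemical treatment of human HepaRG cells. Eight concentrations (half-log, max 100 uM, 0.5% DMSO vehicle) in duplicate; fitted bidirectionally against DMSO baseline.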

Read-out in assay [10]: matrix metalloproteinase-1 (MMP1), MMP1 (gene 4312)
The assay can be described thus: LTEA_HepaRG_MMP1: Life Technologies and Expression Analysis (LTEA) Assay for matrix metalloproteinase-1 (MMP1) using HepaRG (AID 2283658; active = hit-call score of the fitted dose curve at least 0.9, where 1 is the maximum; inactive = score below 0.9). The note with it: mRNA level, 48 h; actives raise or lower the signal. An outline of the steps: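 MMP1 transcript read by TaqMan qRT-PCR (Fluidigm array) after 48 h chemical exposure of HepaRG cells in serum-free induction medium. Eight-point half-log series, top 100 uM, 0.5% DMSO vehicle. Bidirectional curve fit against DMSO baseline.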

This is an account of results in PubChem BioAssay (EPA / NIEHS).

Molecules are shown by their SMILES. Inconclusive results are not listed. Activity calls are given as the source filed them. The calls were made as follows, unless noted: active = hit-call score of the fitted dose curve at least 0.9, where 1 is the maximum; inconclusive = response in the unintended direction; inactive = score below 0.9.

One may read the AC50 as the concentration at which the activity in the assay is half-maximal.

Broad substrate specificity ATP-binding cassette transporter ABCG2 (Homo sapiens), sequence (Q9UNQ0 whole entry, looked up): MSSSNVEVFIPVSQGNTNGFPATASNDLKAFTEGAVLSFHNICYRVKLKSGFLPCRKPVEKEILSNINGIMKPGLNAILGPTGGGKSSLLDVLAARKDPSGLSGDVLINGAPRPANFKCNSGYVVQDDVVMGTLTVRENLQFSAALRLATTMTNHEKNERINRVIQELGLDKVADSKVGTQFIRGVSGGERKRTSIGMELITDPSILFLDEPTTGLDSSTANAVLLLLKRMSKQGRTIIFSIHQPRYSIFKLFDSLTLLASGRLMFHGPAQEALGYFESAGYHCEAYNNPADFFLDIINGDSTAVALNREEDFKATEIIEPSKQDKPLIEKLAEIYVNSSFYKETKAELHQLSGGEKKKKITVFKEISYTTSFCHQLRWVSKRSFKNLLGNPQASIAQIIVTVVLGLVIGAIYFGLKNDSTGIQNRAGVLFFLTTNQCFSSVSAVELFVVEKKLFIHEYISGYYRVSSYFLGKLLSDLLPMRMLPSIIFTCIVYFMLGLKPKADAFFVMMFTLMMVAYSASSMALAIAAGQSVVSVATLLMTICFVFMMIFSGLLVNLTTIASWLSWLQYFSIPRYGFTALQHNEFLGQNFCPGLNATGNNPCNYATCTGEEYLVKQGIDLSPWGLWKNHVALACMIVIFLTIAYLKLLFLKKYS

Turning to `CCOP(=S)(OCC)SCSC(C)(C)C`, the outcome in [1] was inactive. The AC50 in assay [2] was 8.68 µM (active); in [3] it was 20.9 µM (active).

As for `CCC(C)(CC)c1cc(NC(=O)c2c(OC)cccc2OC)on1`, the call in assay [1], in assay [4], in assay [5], in [6] and in assay [7] was inactive.

As to `Cc1ccccc1CO[C@@H]1C[C@@]2(C(C)C)CC[C@]1(C)O2`, the call in assay [1], in assay [4], in assay [5], in assay [6] and in assay [8] was inactive. The AC50 in [2] is 28 µM (active); in [3], 21.6 µM (active).

For `Sc1ccccc1`, the outcome in assay [2] and in [3] was inactive.

Turning to `COS(=O)(=O)OC`, the compound was classed as inactive in assay [1], in assay [9], in [10] and in assay [3]. The AC50 in assay [2] is 27 µM (active).

Take `Clc1ccc(C(Cl)(Cl)Cl)cc1`: the compound was classed as inactive in [1], in [2] and in assay [3].

For the compound `CCC(=O)O[C@H]1CC[C@H]2[C@@H]3CCC4=CC(=O)CC[C@]4(C)[C@H]3CC[C@]12C`, the result in [1] and in assay [2] was inactive. For the same compound, the AC50 in [3] was 9.47 µM (active).

In the case of `CC1=C2C[C@H]3[C@@H](CC=C4C[C@@H](O)CC[C@@]43C)[C@@H]2CC[C@]12O[C@@H]1C[C@H](C)CN[C@H]1[C@H]2C`, the compound was called inactive in assay [1], in assay [9] and in assay [10].

For `CCCCCCCCOC(=O)c1ccccc1C(=O)OCCCCCCCC`, the outcome in assay [1] and in assay [3] was inactive. Further, the AC50 in assay [2] was 11.8 µM (active).

Turning to `Oc1c(Cl)c(Cl)c(Cl)c(Cl)c1Cl`, the compound was classed as inactive in assay [1] and in assay [3]. The AC50 in assay [2] was 8.93 µM (active).

For the compound `CCNc1nc(NC(C)C)nc(SC)n1`, the outcome in [1] and in [4] was inactive. Besides, the AC50 was 1.42 µM (active) in assay [6] and 0.262 µM (active) in [8].

For the compound `Cc1ccc(O)c(C)c1`, the call in [1] and in [3] was inactive. The AC50 in assay [2] is 18.2 µM (active).

With `CCCN(CCC)N=O`, in assay [1], the call was inactive.

On to `CCOC(=O)C(O)(c1ccc(Cl)cc1)c1ccc(Cl)cc1`, for which the result in [1] was inactive.

As for `CCSC(=O)N(CC)C1CCCCC1`, the compound was called inactive in assay [4], in [6], in assay [8] and in assay [7].

On to `CCCCCCCCCc1ccc(O)cc1`, for which the compound was classed as inactive in [1], in assay [9] and in [10]. For the same compound, the AC50 in assay [2] was 10.5 µM (active); in assay [3], 15.7 µM (active).

`COc1ccc(O)c(C(C)(C)C)c1`: the outcome in assay [1] was inactive. The AC50 in assay [2] is 0.701 µM (active); in [3] it was 60.5 µM (active).
